Data: PubChem BioAssay (NCI)
The panel holds about 83,000 compounds, 20% with a hit somewhere; the sample as a whole holds those more often.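 Note: values are percent growth. 100 is the growth of untreated cells, values between 100 and 0 indicate rising inhibition; between -100 and 0 indicates cell death.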 The source made the active and inactive calls. The calls were made as follows: active = growth percent below 10; inactive = the rest.

How the values were obtained:
Experiment in all cases: NCI-60 one-dose screen, 48 h (100 = growth as untreated, 0 = no growth, -100 = all killed)
Settings in all cases: 10 µM unless noted
NCI-H23 lung = test system: NCI-H23 lung
NCI-H226 lung = test system: NCI-H226 lung
NCI-H322M lung = test system: NCI-H322M lung
HOP-62 NSCLC = test system: HOP-62 NSCLC
NCI-H460 lung = test system: NCI-H460 lung
HOP-92 NSCLC = test system: HOP-92 NSCLC
NCI-H522 lung = test system: NCI-H522 lung
A549/ATCC NSCLC = test system: A549/ATCC NSCLC
786-0 renal = test system: 786-0 renal
COLO 205 colon = test system: COLO 205 colon
DU-145 prostate = test system: DU-145 prostate
K-562 leukemia = test system: K-562 leukemia
MALME-3M melanoma = test system: MALME-3M melanoma
MDA-MB-231 breast = test system: MDA-MB-231 breast
RXF 393 renal = test system: RXF 393 renal
SF-268 CNS = test system: SF-268 CNS
SF-295 CNS = test system: SF-295 CNS
SF-539 CNS = test system: SF-539 CNS
UACC-257 melanoma = test system: UACC-257 melanoma
M14 melanoma = test system: M14 melanoma

Measured: growth

CCCCCCc1nc2nc(Cl)c(Cl)nc2[nH]1
active: HOP-92 NSCLC -13.8%
inactive: NCI-H23 lung 34.8% | NCI-H226 lung 63.2% | NCI-H322M lung 96% | HOP-62 NSCLC 88.1% | NCI-H460 lung 52.7% | NCI-H522 lung 32.6% | A549/ATCC NSCLC 53.2% | 786-0 renal 65.8% | COLO 205 colon 102% | DU-145 prostate 72.5% | K-562 leukemia 39% | MALME-3M melanoma 46.6% | MDA-MB-231 breast 89.4% | RXF 393 renal 90.4% | SF-268 CNS 83.3% | SF-295 CNS 58% | SF-539 CNS 65.3% | UACC-257 melanoma 54.9% | M14 melanoma 89.6%

CCCCCN1C=C/C(=C\C(=O)N(C)c2ccc(Br)cc2)c2ccccc21
inactive: NCI-H23 lung 87.3% | NCI-H226 lung 86.3% | NCI-H322M lung 98.8% | HOP-62 NSCLC 94.5% | NCI-H460 lung 105% | HOP-92 NSCLC 82.7% | NCI-H522 lung 82.1% | A549/ATCC NSCLC 95.2% | 786-0 renal 98% | COLO 205 colon 108% | DU-145 prostate 104% | K-562 leukemia 76.5% | MALME-3M melanoma 96.9% | MDA-MB-231 breast 101% | RXF 393 renal 92.9% | SF-268 CNS 96.2% | SF-295 CNS 99.2% | SF-539 CNS 102% | UACC-257 melanoma 95.1% | M14 melanoma 104%

Cc1ccc(Nc2cc(=S)nc(N)[nH]2)cc1C
inactive: NCI-H23 lung 90.8% | NCI-H226 lung 97.1% | NCI-H322M lung 98.1% | HOP-62 NSCLC 89.3% | NCI-H460 lung 103% | HOP-92 NSCLC 75.7% | NCI-H522 lung 91.1% | A549/ATCC NSCLC 99.9% | 786-0 renal 98.9% | COLO 205 colon 112% | DU-145 prostate 102% | K-562 leukemia 92.9% | MALME-3M melanoma 100% | MDA-MB-231 breast 80.6% | RXF 393 renal 107% | SF-268 CNS 100% | SF-295 CNS 98.6% | SF-539 CNS 96.4% | UACC-257 melanoma 103% | M14 melanoma 93.7%

Cc1[nH]n(-c2cccc(Cl)c2)c(=O)c1/C=C1\C=Nc2ccc(Br)cc21
active: HOP-62 NSCLC -16.4% | NCI-H460 lung -72.9% | HOP-92 NSCLC -16.9% | A549/ATCC NSCLC -8.71% | 786-0 renal -4.37% | COLO 205 colon 7.07% | RXF 393 renal -44.4%
inactive: NCI-H23 lung 31.7% | NCI-H226 lung 69.1% | NCI-H322M lung 54.9% | NCI-H522 lung 29.2% | DU-145 prostate 36.2% | K-562 leukemia 64% | MALME-3M melanoma 12.6% | MDA-MB-231 breast 17.4% | SF-268 CNS 51.1% | SF-295 CNS 31.3% | SF-539 CNS 42.2% | UACC-257 melanoma 75.1% | M14 melanoma 54.3%

Fc1cc(C2=NNC(c3ccc[nH]3)C2)ccc1-n1ccc(C(F)(F)F)n1 (stereo not drawn)
inactive: NCI-H23 lung 89.2% | NCI-H226 lung 83.9% | NCI-H322M lung 86.3% | HOP-62 NSCLC 80.3% | NCI-H460 lung 64.8% | HOP-92 NSCLC 102% | NCI-H522 lung 73.6% | A549/ATCC NSCLC 68.4% | 786-0 renal 85.8% | COLO 205 colon 109% | DU-145 prostate 82.8% | K-562 leukemia 62.2% | MALME-3M melanoma 93.7% | MDA-MB-231 breast 62.7% | RXF 393 renal 105% | SF-268 CNS 67.3% | SF-295 CNS 71.3% | SF-539 CNS 88.1% | UACC-257 melanoma 98.5% | M14 melanoma 96.4%

CCCCCOc1ccc(/C=N/Nc2cc(C)nc3ccc(Br)cc23)cc1
inactive: NCI-H23 lung 75.1% | NCI-H226 lung 91.5% | NCI-H322M lung 65.1% | HOP-62 NSCLC 58.1% | HOP-92 NSCLC 69.7% | SF-268 CNS 87.2% | UACC-257 melanoma 102% | M14 melanoma 15.5%
active: NCI-H460 lung -57.9% | NCI-H522 lung 1.99% | A549/ATCC NSCLC 2.38% | 786-0 renal -90.9% | COLO 205 colon -50.4% | DU-145 prostate 0.579% | K-562 leukemia -19.6% | MALME-3M melanoma -35.9% | MDA-MB-231 breast -51.4% | RXF 393 renal -82.9% | SF-295 CNS -84.8% | SF-539 CNS -83.7%

O=C1Nc2ccccc2/C1=N/c1nc(-c2ccc(Cl)cc2)cs1
inactive: NCI-H23 lung 75% | NCI-H226 lung 64.2% | NCI-H322M lung 92.6% | HOP-62 NSCLC 56% | NCI-H460 lung 67.7% | HOP-92 NSCLC 51.5% | NCI-H522 lung 50.1% | A549/ATCC NSCLC 49.4% | 786-0 renal 75.6% | COLO 205 colon 63.8% | DU-145 prostate 75.3% | K-562 leukemia 48.5% | MALME-3M melanoma 81.4% | MDA-MB-231 breast 67.8% | RXF 393 renal 64.7% | SF-268 CNS 54.1% | SF-295 CNS 81.5% | SF-539 CNS 84.5% | UACC-257 melanoma 48.9% | M14 melanoma 67.8%

COc1cc(Nc2cc(O)c3c(=O)cc(-c4ccccc4)oc3c2)cc(OC)c1
inactive: NCI-H23 lung 35.9% | NCI-H226 lung 67.7% | NCI-H322M lung 44.1% | HOP-62 NSCLC 35.5% | HOP-92 NSCLC 79.5% | A549/ATCC NSCLC 25.9% | 786-0 renal 45.4% | COLO 205 colon 48.4% | DU-145 prostate 20% | K-562 leukemia 13.1% | MALME-3M melanoma 73.6% | MDA-MB-231 breast 15.9% | SF-268 CNS 48.2% | SF-295 CNS 33.5% | UACC-257 melanoma 77.9%
active: NCI-H460 lung 7.62% | NCI-H522 lung -35.3% | SF-539 CNS -35.2%

C=C(C)[C@@H]1CC[C@]2(CO)CC[C@]3(C)[C@H](CC[C@@H]4[C@@]5(C)CCCNC(C)(C)[C@@H]5CC[C@]43C)[C@@H]12
active: NCI-H460 lung -54.4% | COLO 205 colon -63.5% | K-562 leukemia -26.6% | MALME-3M melanoma -65.4% | UACC-257 melanoma -8.72% | M14 melanoma -49.8%
inactive: NCI-H23 lung 62.6% | NCI-H226 lung 84.4% | NCI-H322M lung 69.8% | HOP-62 NSCLC 79% | HOP-92 NSCLC 82% | NCI-H522 lung 64.2% | A549/ATCC NSCLC 44.9% | 786-0 renal 30.2% | DU-145 prostate 49.5% | MDA-MB-231 breast 46.8% | RXF 393 renal 48.4% | SF-268 CNS 61.2% | SF-295 CNS 40.4% | SF-539 CNS 34.3%

C=C(C)[C@@H]1CC[C@]2(C(=O)N3CCN(C)CC3)CC[C@]3(C)[C@H](CC[C@@H]4[C@@]5(C)CCC(=O)C(C)(C)[C@@H]5CC[C@]43C)[C@@H]12
inactive: NCI-H23 lung 89.9% | NCI-H226 lung 88.5% | NCI-H322M lung 91.5% | HOP-62 NSCLC 86.4% | NCI-H460 lung 21% | HOP-92 NSCLC 52.8% | NCI-H522 lung 85.1% | A549/ATCC NSCLC 85.1% | 786-0 renal 71.1% | COLO 205 colon 72.4% | DU-145 prostate 82.8% | K-562 leukemia 60.5% | MALME-3M melanoma 89% | MDA-MB-231 breast 79.4% | RXF 393 renal 80.5% | SF-268 CNS 77.2% | SF-295 CNS 103% | SF-539 CNS 73.9% | UACC-257 melanoma 101% | M14 melanoma 94.7%

COc1cc2c(cc1[N+](=O)[O-])-c1ccc([N+](=O)[O-])cc1/C2=N/NC(N)=S
inactive: NCI-H23 lung 71.5% | NCI-H226 lung 62.6% | NCI-H322M lung 93.9% | HOP-62 NSCLC 99.9% | NCI-H460 lung 29.6% | HOP-92 NSCLC 78.3% | NCI-H522 lung 35.5% | A549/ATCC NSCLC 69.2% | 786-0 renal 70.6% | COLO 205 colon 66.7% | DU-145 prostate 79% | K-562 leukemia 59.9% | MALME-3M melanoma 93.7% | MDA-MB-231 breast 74.4% | RXF 393 renal 68.2% | SF-268 CNS 73.9% | SF-295 CNS 43.6% | SF-539 CNS 73% | UACC-257 melanoma 75.5% | M14 melanoma 82.8%

CC(=O)c1cc2c(N)c(C(=O)Nc3cncc4ccccc34)sc2nc1C
inactive: NCI-H23 lung 101% | NCI-H226 lung 105% | NCI-H322M lung 113% | HOP-62 NSCLC 93.5% | NCI-H460 lung 110% | HOP-92 NSCLC 98.6% | NCI-H522 lung 92.1% | A549/ATCC NSCLC 106% | 786-0 renal 98.4% | COLO 205 colon 121% | DU-145 prostate 115% | K-562 leukemia 81.7% | MALME-3M melanoma 112% | MDA-MB-231 breast 86.2% | RXF 393 renal 100% | SF-268 CNS 105% | SF-295 CNS 97.2% | SF-539 CNS 98.3% | UACC-257 melanoma 104% | M14 melanoma 94%
